The values below come from PubChem BioAssay AID686978 (National Center for Advancing Translational Sciences (NCATS), 2013).

Values joined by “and” are separate entries in the source; they are usually repeats but may differ in a detail not shown here. Identical values can stand only once. Screen size: about 420,000 compounds; about 64,000 (15%) were called active. Inconclusive results (about 27%) are left out. Calls come from the whole dose curve; as a rule, active = well fitted inhibition curve with a large enough effect; inconclusive = small, poorly fitted or top-dose-only effect; inactive = flat fitted curve, though single readings scatter. A selection follows.
% is set by controls: 0 for no effect and ±100 for the full control effect; potency is the fitted concentration of half-maximal effect.

A short description of this assay: qHTS for Inhibitors of human tyrosyl-DNA phosphodiesterase 1 (TDP1): qHTS in cells in absence of CPT. Note: nearly all actives have a fitted effect of over 55% in size. The note with it: DT40 Tdp1-/- hTDP1 cells, no CPT, ATP luminescence, 48 h; activity change, negative = growth inhibition: at 46.2 µM (top of the series). The method, boiled down: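 Stably hTDP1-transfected Tdp1-null chicken DT40 cells were treated with library compounds minus camptothecin and grown for at least 48 hr at 37 °C, after which cellular ATP was quantified by luminescence.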
(qHTS replaces the single test concentration by a dilution series.)
In the case of `O=C(c1cc(-c2ccc(Cl)s2)nc2ccccc12)N1CCOCC1`, the “activity change, negative = growth inhibition” value is -23.9% (inactive).
Same read-out and setting: the result for `Cc1ccc(CC2CC(=O)N(c3nc(C)cc(C)n3)C2=O)cc1` (configuration not stated) reads -14.1% (inactive); that for `CN(C)c1ccc(N/C=C/C(=O)C(F)(F)F)cc1`, -24.1% (inactive); that for `CCC(C)(C)NC(=O)C(c1ccc(O)cc1)N(Cc1ccco1)C(=O)CCC(=O)Nc1ccccn1` (configuration not stated), -15.2% (inactive).
For `C#CCOCCOCCOCCNc1nc(N2CCN(C(=O)CCCCCCCCCCNC(=O)[C@H]([C@@H](C)CC)n3cc(CCCCN=C(N)N)nn3)CC2)nc(N2CCN(C(=O)CCCCCCCCCCNC(=O)[C@H](CO)n3cc(CCCSC)nn3)CC2)n1`, the Potency was 8.2 µM (active).
For the compound `COc1cccc(OCC(O)CN2CCN(CCO)CC2)c1` (configuration not stated), the “activity change, negative = growth inhibition” value was -8.47% (inactive).
The same measure, in the same setting: next, `CCC1=NN(C(=O)Cc2ccc([N+](=O)[O-])cc2)C(O)(c2ccc(Br)cc2)C1` (configuration not stated): -5.88% (inactive); `O=S(=O)(NCCc1ccc(Cl)cc1)c1cccs1`: -21.2% (inactive).
For the compound `CCCCNC(=O)c1c[nH]c2ccc(S(=O)(=O)Nc3ccc(OCC)cc3)cc2c1=O`, the “activity change, negative = growth inhibition” value is -6.94% (inactive).
The same measure, in the same setting: next, `COc1ccc(CN2C(=O)C(CC(=O)NC3CCCCC3)CC(C(=O)N3CCOCC3)=C2C)cc1` (configuration not stated): -5.23% (inactive); `CC1CN(C(=O)c2cc(COc3c(F)cccc3F)on2)CCN1C` (configuration not stated): -0.627% (inactive).
Same read-out and setting: next, `O=S(=O)(Nc1cc(S(=O)(=O)N2CCOCC2)ccc1N1CCCC1)c1cccs1`: -19.9% (inactive).
In the case of `CC(C)(C)c1ccc(Oc2ccc(N)cc2)cc1`, the “activity change, negative = growth inhibition” value is -18.1% (inactive).
As for `Cc1cccc(C)c1NC(=O)CCS(=O)(=O)c1cccc2nsnc12`, the “activity change, negative = growth inhibition” value is -17.9% (inactive).
Still for that read-out and setting: the result for `Cc1ccsc1C(=O)OCC(=O)c1cc2ccccc2o1` reads -9.66% (inactive).
As to `C[n+]1ccc(/C=C/c2c[nH]c3ccccc23)cc1`, the Potency was 0.651 µM (active).
With `Cc1ccc(S(=O)(=O)NC(=O)N2CCCN(Cc3ccc(F)cc3)CC2)cc1`, the “activity change, negative = growth inhibition” value is -3.06% (inactive).
On the same count and under the same terms, the result for `COc1ccccc1NC(=O)c1cc(N2C(=O)C3C4CCC(C4)C3C2=O)ccc1Cl` (configuration not stated) reads 3.87% (inactive).
For the compound `Cc1ccc2[nH]cc(CCNC(=O)c3ccc([N+](=O)[O-])cc3)c2c1`, the “activity change, negative = growth inhibition” value was -27.6% (inactive).
Still for that read-out and setting: the result for `CCCc1nc(N)nc2c1C(=O)CC(C)(C)C2` reads -9.4% (inactive).
As to `Cc1ccc(C)c(S(=O)(=O)N2CCN(c3ncnc4sccc34)CC2)c1`, the Potency was 3.66 µM (active).
Take `COC(=O)c1ccccc1NC(=O)Cn1c(=O)n(-c2cccc(C(F)(F)F)c2)c(=O)c2c(C)c(C)sc21`: the “activity change, negative = growth inhibition” value was -15.7% (inactive).
Same read-out and setting: the result for `Nc1scc[n+]1Cc1cccc2cccnc12` reads 0.571% (inactive); that for `COc1ccc(CNC(=O)CSc2nc3ccccc3nc2Cc2ccccc2)cc1`, -25.4% (inactive).
Same read-out and setting: next, `COc1ccc(-c2nnc(SCC(=O)Nc3cccnc3Cl)n2C)cc1`: 0.301% (inactive).
Turning to `CCN(CC)C(=O)C1=C(C)N(Cc2ccccc2)C(=O)C(CC(=O)NC(c2ccccc2)c2ccccc2)C1` (configuration not stated), the Potency was 18.4 µM (active).
Regarding `CN(C(=O)c1cccc(NC(=O)Cc2ccc(NC(=O)C3CCCN(C(=O)C4CC4)C3)cc2)c1)C1CC1` (configuration not stated), the “activity change, negative = growth inhibition” value is 0.0642% (inactive).
Regarding `COc1ccc(CCCNC(=O)C2Cc3c(-c4cccc(C(N)=O)c4)ccnc3O2)cc1` (configuration not stated), the Potency is 16.4 µM (active).
In the case of `COc1ccc(/C=C/C(=O)OCC(=O)N2CCN(S(=O)(=O)c3ccc(C)cc3C)CC2)cc1OC`, the Potency was 20.6 µM (active).
The same measure, in the same setting: the result for `COc1cccc(CNS(=O)(=O)c2ccc3c(c2)CC(C)N3C(=O)C2CCC2)c1` (configuration not stated) reads 16.4 µM (active) and 7.31 µM (active).
In the case of `CCOC(=O)N1CCN(C(=O)c2cn(C)c3ccc(S(=O)(=O)N4CCCC4)cc3c2=O)CC1`, the “activity change, negative = growth inhibition” value was -3.52% (inactive).
For `Cc1cc2nc(-c3ccc(F)cc3)c(Cc3ccsc3)n2c(C)c1Br`, the Potency was 11.6 µM (active).
Turning to `O=C(CSc1nnc(-c2ccncc2)n1-c1ccc(Cl)cc1)Nc1ccc(C(=O)O)cc1`, the “activity change, negative = growth inhibition” value was -9.17% (inactive).
As to `CC(=O)Nc1ccc(NC(=O)COc2ncnc3ccccc23)cc1`, the “activity change, negative = growth inhibition” value is -12.7% (inactive).
Regarding `Cc1ccccc1OCC(=O)Nc1ccc2c(c1)ncn2C`, the “activity change, negative = growth inhibition” value is -1.77% (inactive).
Turning to `Cn1cccc1C1(C(F)(F)F)NCCNC1=O` (configuration not stated), the “activity change, negative = growth inhibition” value is 2.55% (inactive).
On to `CC1CCN(C(=O)Cn2c(=O)n(-c3ccc(Cl)cc3)c(=O)c3c4c(sc32)CCC4)CC1`, for which the “activity change, negative = growth inhibition” value is -14.1% (inactive).
For `COC(=O)c1c(C)oc2ccc(N(C(=O)Oc3ccccc3)S(=O)(=O)c3ccccc3)cc12`, the Potency was 11.6 µM (active).
Consider `O=c1c2cc(-c3ccccc3)sc2nc2n1N=C(c1cccs1)CS2`, for which the Potency was 23.1 µM (active).
Take `CCn1c(O)c2ccc(C(=O)N=NC(=O)c3cccnc3)cc2c1O`: the “activity change, negative = growth inhibition” value was -4.25% (inactive).
Same read-out and setting: the result for `Cc1ccc2c(=O)c(C(=O)c3ccc(F)cc3)cn(CC(=O)NC3CCCCC3)c2n1` reads -11.5% (inactive).
In the case of `Cc1csc(=Nc2ccccc2)n1CCO`, the “activity change, negative = growth inhibition” value was 7.06% (inactive).
As for `CCc1ccc(NC(=O)CSc2nnc(-c3cnccn3)n2Cc2ccco2)cc1`, the “activity change, negative = growth inhibition” value was -21.8% (inactive).
`C/C=C(\C)C(=O)OC1C(OC(=O)C2(C)OC2C)c2cc3ccc(=O)oc3cc2OC1(C)C` (configuration not stated): the activity change, negative = growth inhibition was -10.9% [at 9.04 µM] (inactive).
Still for that read-out and setting: the result for `Cc1cccc(-n2c(Cc3cc(=O)[nH]c(=O)[nH]3)nnc2SCC(=O)Nc2cccc(C(F)(F)F)c2)c1` reads 1.12% (inactive); that for `COc1cc2ccccc2cc1C(=O)N(CCN(C)C)c1nc2c(F)cccc2s1`, -8.8% (inactive); that for `CSCCC(NC(=O)c1ccccc1)C(=O)N1CCCCCCC1` (configuration not stated), -4.61% (inactive).
With `COC(=O)c1ccc(NC(=O)C23CC4CC(C2)CC(n2cnc(Cl)n2)(C4)C3)cc1`, the Potency is 16.4 µM (active).
As to `C[C@H](NC(=O)C1CC(=O)N(c2ccc3c(c2)OCCO3)C1)C(=O)N1CCC(C(=O)O)CC1` (some centres not stated), the “activity change, negative = growth inhibition” value was 17.9% (inactive).
In the case of `CCOC(=O)C1CCCN(C(=O)c2cncc(Br)c2)C1` (configuration not stated), the “activity change, negative = growth inhibition” value is -10% (inactive).
For the compound `COc1ccc(CCNCc2c(C(=O)O)c(C)n(Cc3cccc(C)c3)c2C)cc1OC`, the “activity change, negative = growth inhibition” value was -25.8% (inactive).
Regarding `NC(=O)c1sc(-c2ccsc2)cc1N`, the “activity change, negative = growth inhibition” value is -17.9% (inactive).
Still for that read-out and setting: the result for `CC(=O)Nc1ccc(NC(=O)COc2ccccc2C(=O)Nc2cccc(Cl)c2Cl)cc1` reads -19.4% (inactive); that for `CCCS(=O)(=O)N1CCN=C1SCc1cccc(F)c1`, -26.5% (inactive).
Turning to `CCS(=O)(=O)c1ccc(-c2cccc(NC(=O)c3ccc(Br)o3)c2)nn1`, the “activity change, negative = growth inhibition” value was -16.7% (inactive).
As to `CCC(=O)Nc1ccc(C(=O)NNC(=O)c2ccc(Cl)cc2)cc1`, the “activity change, negative = growth inhibition” value is -2.27% (inactive).
`COc1ccc(C(C(=O)NC2CCCC2)N(CCCO)C(=O)Cn2nnc(-c3ccc(C)o3)n2)cc1` (configuration not stated): the “activity change, negative = growth inhibition” value was -13% (inactive).
Regarding `COC(=O)CSC1=C(C#N)C(c2ccccc2OC)C(C(=O)OC)C(=O)N1` (configuration not stated), the “activity change, negative = growth inhibition” value was -2.46% (inactive).
Take `CCCCCC(O)c1cccc(OCc2ccc3ccccc3n2)c1` (configuration not stated): the “activity change, negative = growth inhibition” value was -7.93% [at 4.12 µM] (inactive).
On the same count and under the same terms, next, `COCC(C)NC(=O)CSc1nc2nn(-c3ccccc3)c(=O)c-2c2n1CCCCC2` (configuration not stated): -22.2% (inactive).
With `CCOC(=O)N1CCN(c2cc(C)c([N+](=O)[O-])cc2F)CC1`, the Potency is 16.4 µM (active).
Regarding `CC(NCCc1ccc(S(N)(=O)=O)cc1)C(=O)NCc1ccccc1` (configuration not stated), the “activity change, negative = growth inhibition” value is 13.9% (inactive).
Turning to `O=C(Nc1cc(=O)[nH]c2ncnn12)c1ccccc1Cl`, the “activity change, negative = growth inhibition” value is -5.75% (inactive).
Turning to `Cc1ccc(/C=C(\C#N)C(=O)Nc2cccc3ncccc23)o1`, the Potency is 25.9 µM (active).
Same read-out and setting: next, `CC(=O)Nc1ccc(S(=O)(=O)Nc2ccc(N3CCCCC3)cc2)cc1`: 2.91 µM (active).
`O=C(NC1CCCC1)C(c1ccc(N2CCOCC2)cc1)N(C(=O)c1ccco1)c1ccccc1F` (configuration not stated): the “activity change, negative = growth inhibition” value was -27.7% (inactive).
The same measure, in the same setting: the result for `O=C(Cc1cc(=O)[nH][nH]1)N/N=C/c1ccccc1[N+](=O)[O-]` reads -17.3% (inactive).
